Sampled rows, rich in hits. Any-hit rate of the full collection: about 6.9%.
SW480 rereplic = A quantitative high throughput screen for small molecules that induce DNA re-replication in SW480 colon adenocarcinoma cells. hit rate 1.8% among 340,000. Potency, µM (doses to about 46.1 µM), for the others: at the highest dose re-replication activation, usual class: activators. AID 624297, 2012. SW480 DNA re-replication, Hoechst DNA content imaging, 48 h; also: potency is read from the fitted curve at half-maximal effect; % of control where 0% means no effect; nearly all actives have a fitted effect of over 55% in size
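Image-based DNA-content assay: after two days of treatment, nuclei were labelled with the DNA dye Hoechst and imaged, and hits were compounds raising the count of nuclei showing high fluorescence intensity.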
Vif-APOBEC3G blk = qHTS for Inhibitors of Vif-A3G Interactions: qHTS; HeLa A3G-eYFP + Vif (tagged APOBEC3G with the HIV-1 protein that degrades it), YFP fluorescence, overnight; Potency, µM (series often up to 46.1 µM), inactives show at the highest dose activity, negative = active, hits mostly inhibitors; hit rate 0.076% among 410,000; AID 602310, 2012; also: potency is read from the fitted curve at half-maximal effect; % is scaled to controls: 0 for no effect and ±100 for the full control effect; nearly all actives have a fitted effect of over 60% in size
Target sequence (Q9HC16 whole entry, looked up): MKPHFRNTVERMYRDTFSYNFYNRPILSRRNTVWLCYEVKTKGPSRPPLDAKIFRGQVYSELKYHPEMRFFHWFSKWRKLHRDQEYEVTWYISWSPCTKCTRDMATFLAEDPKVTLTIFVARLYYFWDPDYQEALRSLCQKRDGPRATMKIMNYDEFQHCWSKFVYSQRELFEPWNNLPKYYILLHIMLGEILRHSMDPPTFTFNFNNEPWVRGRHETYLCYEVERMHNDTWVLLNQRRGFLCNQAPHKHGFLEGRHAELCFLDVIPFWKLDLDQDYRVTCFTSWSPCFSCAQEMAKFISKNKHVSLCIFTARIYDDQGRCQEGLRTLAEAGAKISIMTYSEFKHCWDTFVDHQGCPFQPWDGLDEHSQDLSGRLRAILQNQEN
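HeLa cells stably expressing Vif and C-terminally eYFP-tagged A3G, seeded overnight at 37 deg C, then exposed to compound by pintool overnight at 37 deg C. Rise in yellow fluorescence (Ex 488/Em 500-530, Acumen) marks blocked Vif-driven A3G degradation.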
Vif-APOBEC3F blk = qHTS for Inhibitors of Vif-A3F Interactions: qHTS; AID 602313, 2012; Potency, µM (titrated, usually from 46.1 µM), for the others: at the top dose activity, negative = active; hit rate 0.2% among 390,000; HeLa A3F-eYFP + Vif (tagged APOBEC3F with the HIV-1 protein that degrades it), YFP fluorescence increase; also: potency is read from the fitted curve at half-maximal effect; % of control where 0% means no effect; nearly all actives have a fitted effect of over 65% in size
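HeLa cells stably expressing A3F-eYFP plus Vif, plated and incubated overnight at 37 deg C, then exposed to compounds overnight at 37 deg C. Blocked degradation read as raised yellow fluorescence (Ex 488/Em 500-530).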
Giardia killer = Small Molecules that selectively kill Giardia lamblia: qHTS; AID 540267, 2011; activity change, % at 7.66 µM, hits read low; Giardia lamblia trophozoite viability; hit rate 0.15% among 340,000; in the data active = activity change below about -80%; inconclusive = between about -30% and that limit;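 also: parasites exposed to compound for two days anaerobically before the ATP read; % is scaled to controls: 0 for no effect and ±100 for the full control effect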
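Trophozoite viability was measured as ATP-dependent luminescence, read 15-30 min after reagent addition. Before that, parasites at 100 cells/well were exposed to compounds for 48 h, anaerobically, at 37 deg C.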
IL-1B inflam inh = qHTS for Inhibitors of Inflammasome Signaling: IL-1-beta AlphaLISA Primary Screen; activity change, % at 57.5 µM; hit rate 4.7% among 360,000; THP-1 LPS/ATP IL-1B secretion, AlphaLISA, 16 h; active compounds read low; in the data active = activity change below about -50%; inconclusive = mostly about -30% to -49%; also: % is scaled to controls: 0 for no effect and ±100 for the full control effect
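Secreted IL-1B measured by AlphaLISA bead assay after 16 h compound exposure of THP-1 cells; compounds (final up to 57.5 uM) added 1 h before LPS (250 ng/mL) and ATP (1.25 mM) stimulation; lower signal means less secretion.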
MCF10A rereplic = A quantitative high throughput screen for small molecules that induce DNA re-replication in MCF 10a normal breast cells | MCF 10A DNA re-replication, Hoechst nuclear intensity, 48 h | Potency, µM (top dose mostly 46.1 µM), for the others: at the top dose activity, positive = re-replication, most hits filed as activators | hit rate 2.9% among 350,000; also: potency is read from the fitted curve at half-maximal effect; % of control where 0% means no effect; nearly all actives have a fitted effect of over 50% in size
Starred values were filed as active, the others as inactive; [ ] = remark or other dose. Unless noted, calls follow the shape of the dose curve; as a rule, active = well fitted curve in the direction sought with a large enough effect; inconclusive = small, poorly fitted or top-dose-only effect, or another doubt; inactive = no such curve, though single readings can be large; an effect the other way counts as inactive or inconclusive.

For COc1ccc2c(c1)c(C(O)CN1CCN(Cc3ccc4c(c3)OCO4)CC1)c(C)n2C (centres undefined) the results were SW480 rereplic -6%[9.22 µM], Vif-APOBEC3G blk 0%, Vif-APOBEC3F blk -6%, Giardia killer -3, IL-1B inflam inh -15 and MCF10A rereplic 6%.
Cc1ccc(-n2ncc(C(=O)Nc3ccc(Cl)cc3)c2C2CCNCC2)cc1C was read as SW480 rereplic 5%, Vif-APOBEC3G blk 2%, Vif-APOBEC3F blk 1%, Giardia killer 1, IL-1B inflam inh -73* and MCF10A rereplic 0%.
For Cc1sc2ccccc2[n+]1CCCCBr the results were Vif-APOBEC3G blk 5%.
`Cc1ccccc1NCc1ccc([N+](=O)[O-])s1` gave SW480 rereplic inconclusive, Vif-APOBEC3G blk -27%, Vif-APOBEC3F blk 0%, Giardia killer -20, IL-1B inflam inh -22 and MCF10A rereplic 4.6µM*.
Screening FC(F)(F)c1cccc(Cc2noc(CN3CCC(c4ccncc4)CC3)n2)c1 returned SW480 rereplic -22%, Vif-APOBEC3G blk 6%, Vif-APOBEC3F blk 9%, Giardia killer 13, IL-1B inflam inh -13 and MCF10A rereplic 2%.
`CCOc1cc(-c2nc(-c3ccc(-c4ccc(OC)cc4)nc3OC)no2)cc(OCC)c1OCC` gave Vif-APOBEC3G blk -6% and Vif-APOBEC3F blk -3%.
C=CCC[C@@H](Cc1ccc(F)cc1)C(=O)OC[C@@H](NC(=O)[C@H](CC=C)CC(=O)N(CCO)Cc1ccccc1)c1ccccc1 was read as SW480 rereplic 3%, Vif-APOBEC3G blk -11%, Vif-APOBEC3F blk 4%, Giardia killer -9, IL-1B inflam inh -60* and MCF10A rereplic 27%.
Cc1ccc(SCC(=O)Nc2ccc(-c3nc4ccccc4[nH]3)cc2)cc1 was read as SW480 rereplic 8%, Vif-APOBEC3G blk -8%, Vif-APOBEC3F blk -8%, Giardia killer -1, IL-1B inflam inh 18 and MCF10A rereplic 13µM*.
COc1ccc(OCCCn2cc(/C=C3/C(=N)N4C=C(C)SC4=NC3=O)c3ccccc32)cc1 was read as SW480 rereplic -7%, Vif-APOBEC3G blk 1%, Vif-APOBEC3F blk 2%, Giardia killer -6, IL-1B inflam inh 19 and MCF10A rereplic 15%.
`O=S(=O)(Cc1ccccc1)c1cnc2ccccc2n1` gave SW480 rereplic inconclusive, Vif-APOBEC3G blk -11%, Vif-APOBEC3F blk 0%, Giardia killer -4, IL-1B inflam inh -89* and MCF10A rereplic inconclusive.
CCc1nc(N2CCN(Cc3ccc4c(c3)OCO4)CC2)c2oc3ccccc3c2n1 was read as SW480 rereplic inconclusive, Vif-APOBEC3G blk -18%, Vif-APOBEC3F blk -3%, Giardia killer 4, IL-1B inflam inh -28 and MCF10A rereplic 9.2µM*.
`Cc1ccc(N2C(=O)CS(=O)(=O)C23C(=O)N(Cc2ccccc2C)c2ccccc23)cc1Cl` (centres undefined) gave Vif-APOBEC3G blk 1% and Vif-APOBEC3F blk 2%.
Screening NC(=O)C1CCN(C2=C(Cl)C(=O)c3ccccc3C2=O)CC1 returned SW480 rereplic inconclusive, Vif-APOBEC3G blk 1%, Vif-APOBEC3F blk -1%, Giardia killer -17, IL-1B inflam inh -98* and MCF10A rereplic 13µM*.
For CC1CC1c1ccc(/C=C(\C#N)C(=O)Nc2cc(Cl)ccc2Cl)o1 (centres undefined) the results were SW480 rereplic 0%, Vif-APOBEC3G blk -10%, Vif-APOBEC3F blk -12%, Giardia killer 14, IL-1B inflam inh -8 and MCF10A rereplic 19%.
CC(C)CCN(CC(=O)NCc1ccc(F)cc1)S(=O)(=O)c1ccccc1F was read as SW480 rereplic -2%, Vif-APOBEC3G blk -1%, Vif-APOBEC3F blk 1%, Giardia killer -19, IL-1B inflam inh -80* and MCF10A rereplic inconclusive.
CC(=O)Nc1cccc(NC(=O)Nc2ccc(F)cc2F)c1 was read as SW480 rereplic 19%, Vif-APOBEC3G blk -1%, Vif-APOBEC3F blk -13%, Giardia killer -7, IL-1B inflam inh 9 and MCF10A rereplic -7%.
`CCCCC(=O)Nc1cc(-c2cn3cccnc3n2)ccc1C` gave Vif-APOBEC3G blk 2% and Vif-APOBEC3F blk 8%.
For Cc1ccc(OCCN2CCCC2)cc1 the results were SW480 rereplic 15µM*, Vif-APOBEC3G blk 0%, Vif-APOBEC3F blk 0%, Giardia killer -1, IL-1B inflam inh 18 and MCF10A rereplic inconclusive.
Screening N#C/C(=C\c1cccs1)C(=O)c1ccccc1Cl returned SW480 rereplic inconclusive, Vif-APOBEC3G blk -29%, Vif-APOBEC3F blk -18%, Giardia killer 16, IL-1B inflam inh -98* and MCF10A rereplic 5.8µM*.
`O=c1cc(-c2ccccc2)[nH]c2nc3ccccc3n12` gave SW480 rereplic 10µM*, Vif-APOBEC3G blk inconclusive, Vif-APOBEC3F blk -6%, Giardia killer inconclusive, IL-1B inflam inh 15 and MCF10A rereplic 6.5µM*.
`COc1cc2c(cc1NS(=O)(=O)N1CCCCC1)oc1ccccc12` gave SW480 rereplic inconclusive, Vif-APOBEC3G blk 0%, Vif-APOBEC3F blk -9%, Giardia killer -10, IL-1B inflam inh -8 and MCF10A rereplic 10µM*.
For COC(=O)[C@]12CCCCC=C1N(Cc1cccc3ccccc13)C(=O)[C@H](CC(=O)NCc1cccs1)C2 the results were IL-1B inflam inh -60*.
For CC(=O)c1ccc(NC(=O)Nc2sc3nc4n(c(=O)c3c2C)CCC(C)CC4)cc1 (centres undefined) the results were Vif-APOBEC3G blk -13% and Vif-APOBEC3F blk -16%.
CCc1nnc(NC(=O)CSc2nccn2Cc2ccc(F)cc2)s1 was read as Vif-APOBEC3G blk 2% and Vif-APOBEC3F blk 6%.
CCOC(=O)c1c(-c2ccccc2)csc1NC(=O)/C(C#N)=C/c1ccc(O)c(OC)c1 was read as SW480 rereplic inconclusive, Vif-APOBEC3G blk 6%, Vif-APOBEC3F blk inconclusive, Giardia killer -10, IL-1B inflam inh -17 and MCF10A rereplic 21µM*.

Screening data as filed in PubChem BioAssay.
